Screening data from PubChem BioAssay.
Only some compounds are listed: those with a hit (about 4.1% of all), similar ones and a draw of the others.
UHRF1 MBD2 ctr = human UHRF1 methylated DNA binding inhibitors; Q96T88; actives 0.75% (n = 370,000); AID 687016; UHRF1 binding to methylated oligo, TR-FRET; inhibition, % at 4.4 µM;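 note: UHRF1 SRA domain binding a hemimethylated CpG hairpin DNA probe; 0% = median of test compound wells and 100% = reference inhibitor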
LEDGF integ inh = blocks HIV-1 LEDGF/p75-dependent DNA integration. actives 0.64% (n = 370,000). AID 743269. inhibition, % at 3.7 µM. TR-FRET IN-LEDGF/p75 DNA integration, Eu/Cy5;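 active = inhibition above the screen-wide mean plus 3 SD, cut at about 13% in these data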;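 note: signal is the Cy5 over europium emission ratio at 671 and 618 nm; 0% = plate median of compound wells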
MBD2 inh = blocks human MBD2 binding to methylated DNA; TR-FRET, MBD2 binding to methylated oligonucleotide; inhibition, % at 4.4 µM; actives 0.31% (n = 370,000); in the data active = inhibition above about 13%
PRMT1 inh = inhibitors of human PRMT1 | actives 1.3% (n = 370,000) | inhibition, % at 2.79 µM | recombinant PRMT1, activity-based probe fluorescence polarization | Q99873;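 active = inhibition above about 21% made by adding two undisclosed values, limit read from the data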
Target sequence (Q99873 whole entry, looked up): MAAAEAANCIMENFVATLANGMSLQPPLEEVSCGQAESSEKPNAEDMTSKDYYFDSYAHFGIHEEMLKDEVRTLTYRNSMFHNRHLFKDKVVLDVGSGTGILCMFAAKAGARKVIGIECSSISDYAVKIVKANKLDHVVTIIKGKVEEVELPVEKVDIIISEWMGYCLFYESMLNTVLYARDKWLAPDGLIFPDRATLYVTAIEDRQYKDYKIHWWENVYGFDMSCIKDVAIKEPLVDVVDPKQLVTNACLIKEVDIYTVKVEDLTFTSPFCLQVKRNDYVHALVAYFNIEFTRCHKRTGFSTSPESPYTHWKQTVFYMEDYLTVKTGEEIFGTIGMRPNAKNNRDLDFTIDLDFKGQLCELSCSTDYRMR
ABHD5 PLIN5 PPI = ABHD5-PLIN5 protein interaction inhibition | Q00G26+Q8WTS1 | Split G. princeps luciferase complementation, luminescence, 4 h | inhibition, % at 4 µM | actives 0.78% (n = 360,000);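 active = inhibition above the mean inhibition across every tested compound plus 3 SD, cut at about 22% in these data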;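 note: 0% = DMSO only wells and the 100% control is not disclosed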
rCAG binder = molecules binding r(CAG) RNA repeats; r(CAG) RNA repeat, TO-PRO-1 dye displacement fluorescence; inhibition, % at 3 µM; actives 1.3% (n = 370,000);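 active = inhibition above the plate cutoff, the mean of all test compounds on that plate plus 3 SD, cut at about 35% in these data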;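 note: 0% = DMSO alone and 100% = 100 µM mitoxantrone as full dye displacement; higher means more dye released from RNA so lower well fluorescence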
UHRF1 DNA bind = inhibits human UHRF1 binding to methylated oligonucleotide, MBD2 counter-screen. TR-FRET. shares compounds with MBD2 inh. actives 25% (n = 1,000). inhibition, % at 4.4 µM. AID 720530;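 note: UHRF1 SRA domain binding a labeled hemimethylated CpG hairpin DNA; 0% = vehicle only and 100% = reference inhibitor with vehicle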
MBD2 confirm = confirmation of human MBD2-DBD methylated oligonucleotide binding inhibitors; shares compounds with MBD2 inh; TR-FRET MBD2-DBD binding to methylated oligonucleotide; inhibition, % at 4.4 µM; actives 26% (n = 1,000); AID 720531; in the data active = inhibition above about 14%
Active calls of the source: *; ! = repeats disagree. Cut-off read from the data, not from the text of the source, unless noted: active = inhibition above about 21%; inactive = the rest.

`O=C1S/C(=C/c2ccc(N3CCOCC3)o2)C(=O)N1Cc1ccc(F)cc1` gave UHRF1 MBD2 ctr 3, LEDGF integ inh -1, MBD2 inh 8, PRMT1 inh 5, ABHD5 PLIN5 PPI 12 and rCAG binder 2.
CCc1c(-c2ccc(Br)cc2)ncn1CCc1ccccc1OC was read as UHRF1 MBD2 ctr 8, LEDGF integ inh -1, MBD2 inh -1, PRMT1 inh 0 and rCAG binder 2.
Screening O=C(NCCc1ccccc1)OCc1cn(-c2cccc(Cl)c2)nn1 returned UHRF1 MBD2 ctr 0, LEDGF integ inh -4, MBD2 inh 1, PRMT1 inh 3 and rCAG binder 3.
`Brc1ccc(-c2csc(N3CCC(c4nn[nH]n4)CC3)n2)cc1` gave UHRF1 MBD2 ctr 2, LEDGF integ inh 4, MBD2 inh -3 and PRMT1 inh 2.
For O=C(Nc1ccc(F)cc1F)c1cc(-c2ccc(Cl)cc2)nc2ccccc12 the results were UHRF1 MBD2 ctr 2, LEDGF integ inh -5, MBD2 inh 2, PRMT1 inh 3 and rCAG binder 4.
For O=C(Nc1c[nH]c(=O)[nH]c1=O)c1cc([N+](=O)[O-])cc([N+](=O)[O-])c1 the results were UHRF1 MBD2 ctr -3, LEDGF integ inh 0, MBD2 inh 29*, PRMT1 inh 2, ABHD5 PLIN5 PPI 4, rCAG binder 0, UHRF1 DNA bind 0 and MBD2 confirm 4.
Screening Cc1c(CC(=O)O)c(=O)oc2c(C)c3occ(-c4ccc(Br)cc4)c3cc12 returned UHRF1 MBD2 ctr 1, LEDGF integ inh 3, MBD2 inh 30*, PRMT1 inh 2, ABHD5 PLIN5 PPI 5, rCAG binder 7, UHRF1 DNA bind 0 and MBD2 confirm 3.
COc1cc(-c2nnc(COC(=O)c3ccc(C)o3)o2)cc(OC)c1OC was read as UHRF1 MBD2 ctr 39*, LEDGF integ inh 4, MBD2 inh 18*, PRMT1 inh -2, ABHD5 PLIN5 PPI 0, rCAG binder 7, UHRF1 DNA bind 9 and MBD2 confirm 8.
For CC(C)[C@H](NS(=O)(=O)c1ccc2c(c1)OCCO2)C(=O)OCC(=O)Nc1ccccc1 the results were UHRF1 MBD2 ctr 28*, LEDGF integ inh 9, MBD2 inh 19*, PRMT1 inh 3, ABHD5 PLIN5 PPI 1, rCAG binder 2, UHRF1 DNA bind 9 and MBD2 confirm 1.
Screening Cc1nn(CCc2n[nH]c(=S)n2-c2ccc(F)cc2)c(C)c1[N+](=O)[O-] returned UHRF1 MBD2 ctr 0, LEDGF integ inh -2, MBD2 inh 73*, PRMT1 inh 1, ABHD5 PLIN5 PPI -3, rCAG binder 3, UHRF1 DNA bind 8 and MBD2 confirm 2.
For C=CCOc1ccc(CNCC2CCCO2)cc1 (centres undefined) the results were UHRF1 MBD2 ctr 39*, LEDGF integ inh 13, MBD2 inh 22*, PRMT1 inh -5, ABHD5 PLIN5 PPI 7, rCAG binder 0, UHRF1 DNA bind 7 and MBD2 confirm 1.
`O=C(OCC#CCSc1nnc(-c2ccc(Cl)cc2)o1)c1ccc(F)cc1` gave UHRF1 MBD2 ctr -2, LEDGF integ inh 3, MBD2 inh 2 and PRMT1 inh -2.
Screening O=C(COC(=O)c1ccccc1O)Nc1cccc2ccccc12 returned UHRF1 MBD2 ctr 17, LEDGF integ inh -1, MBD2 inh 14*, PRMT1 inh 0, ABHD5 PLIN5 PPI 5, rCAG binder 0, UHRF1 DNA bind 9 and MBD2 confirm 2.
For COc1ccccc1S(=O)(=O)N(C)C[C@H]1Oc2cc(C#CCC3CCCC3)ccc2S(=O)(=O)N([C@H](C)CO)C[C@H]1C the results were UHRF1 MBD2 ctr 22*, LEDGF integ inh 5, MBD2 inh 14*, PRMT1 inh 5, ABHD5 PLIN5 PPI 13, rCAG binder 11, UHRF1 DNA bind 10 and MBD2 confirm 9.
`COc1ccc(C(=O)NCC(=O)OCc2ccc(Br)cc2)cc1` gave UHRF1 MBD2 ctr 1, LEDGF integ inh 0, MBD2 inh -2, PRMT1 inh 2, ABHD5 PLIN5 PPI 0 and rCAG binder -3.
COc1ccc(Cc2nnc(NC(=O)C3CCCO3)s2)cc1 (centres undefined) was read as UHRF1 MBD2 ctr -2, LEDGF integ inh -1, MBD2 inh 15*, PRMT1 inh -1, ABHD5 PLIN5 PPI -2, rCAG binder -2, UHRF1 DNA bind 12 and MBD2 confirm 4.
`COc1ccc(NC(=O)/C(C#N)=C\c2ccc(Br)o2)cc1` gave UHRF1 MBD2 ctr 14, LEDGF integ inh 2, MBD2 inh 14*, PRMT1 inh 4, ABHD5 PLIN5 PPI 1, rCAG binder 8, UHRF1 DNA bind 20 and MBD2 confirm 6.
O=C(Cn1cc(COc2cccc([N+](=O)[O-])c2)nn1)c1ccc(O)cc1 was read as UHRF1 MBD2 ctr 21*, LEDGF integ inh 6, MBD2 inh 13*, PRMT1 inh 6, ABHD5 PLIN5 PPI 2, rCAG binder 5, UHRF1 DNA bind 11 and MBD2 confirm 9.
Screening Nc1nc2c(ncn2[C@@H]2O[C@H](C(=O)N[C@@H](Cc3ccccc3)C(=O)NCc3ccc4c(c3)OCO4)[C@@H](O)[C@H]2O)c(=O)[nH]1 returned UHRF1 MBD2 ctr 0, LEDGF integ inh 0, MBD2 inh -3, PRMT1 inh -6 and rCAG binder 7.
Screening Cc1cc(NS(=O)(=O)c2ccc(NC(=O)C(C)Oc3ccc(Cl)cc3)cc2)no1 (centres undefined) returned UHRF1 MBD2 ctr 3, LEDGF integ inh 0, MBD2 inh 2, PRMT1 inh 3, ABHD5 PLIN5 PPI -2 and rCAG binder 31.
`C#CCN1CC(N(C)CCOC(=O)CCCc2ccccc2)CS1(=O)=O` (centres undefined) gave UHRF1 MBD2 ctr 0, LEDGF integ inh -3, MBD2 inh 1, PRMT1 inh -1 and rCAG binder 2.
Screening OCC1COC(c2ccccc2)=N1 (centres undefined) returned UHRF1 MBD2 ctr 6, LEDGF integ inh 2, MBD2 inh 3, PRMT1 inh 8 and rCAG binder 1.
